A selection: hits, their analogues and other compounds. The true share with any hit is near 2.6%.
Cruzain noTriton = blocks cruzain activity in detergent-free assay | P25779 | purified cruzain, Z-FR-AMC fluorescence, no detergent | Potency, µM, without a hit: max response, negative = inhibition, usual class: inhibitors | 2.3% of 200,000 active;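 further: plate controls were enzyme without inhibitor for no effect and buffer without enzyme for full effect; nearly all actives have a fitted effect of over 40% in size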
Target sequence (P25779 123-467 limits assumed): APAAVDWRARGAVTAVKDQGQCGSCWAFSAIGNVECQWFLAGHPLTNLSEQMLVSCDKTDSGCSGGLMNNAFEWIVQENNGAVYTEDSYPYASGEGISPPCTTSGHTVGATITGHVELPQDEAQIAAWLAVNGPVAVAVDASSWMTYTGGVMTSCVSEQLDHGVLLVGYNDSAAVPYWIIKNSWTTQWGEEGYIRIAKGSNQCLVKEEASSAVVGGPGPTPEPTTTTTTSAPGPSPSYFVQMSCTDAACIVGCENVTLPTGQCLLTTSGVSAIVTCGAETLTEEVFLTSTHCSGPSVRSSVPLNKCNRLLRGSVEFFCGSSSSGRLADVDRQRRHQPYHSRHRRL
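Purified cruzain at 1.5 nM, pre-incubated 15 min with compound at room temperature in 100 mM sodium acetate pH 5.5, 5 mM DTT, 0.00005% Triton X-100. Reaction started with 2 uM Z-FR-AMC; AMC fluorescence increase over 60 s gives rate.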
Cruzain Triton = cruzain (T. cruzi) inhibition with detergent; 0.43% of 200,000 active; purified cruzain, Z-FR-AMC fluorescence, 0.01% Triton; Potency, µM, inactives show max response, negative = inhibition, usual class: inhibitors; P25779;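 further: plate controls were neutral wells for no effect and buffer without enzyme for full effect; nearly all actives have a fitted effect of over 40% in size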
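15 min RT preincubation of 1.5 nM cruzain with compound, then 2 uM Z-FR-AMC added; kinetic AMC fluorescence, 60 s delta. Triton X-100 0.01%, pH 5.5.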
Starred values were filed as active, the others as inactive; ? = inconclusive. The call rests on the fitted dose curve; in most records, active means well fitted curve in the direction sought with a large enough effect; inconclusive means small, poorly fitted or top-dose-only effect, or another doubt; inactive means no such curve, though single readings can be large; an effect the other way counts as inactive or inconclusive. Potency means the concentration at half of the fitted maximal effect.

SMILES | Cruzain noTriton | Cruzain Triton
COc1cccc(NC(=O)CSc2nc3n[nH]c(C)c3c(=N)n2-c2cccc(OC)c2)c1 | ? | 0%
COc1cc(-c2nnc(-c3cccs3)o2)cc(OC)c1OC | -1% | -1%
O=S(=O)(NC1c2cccc3cccc(c23)C1Sc1ncccn1)c1ccccc1 (stereo unspecified) | ? | -3%
O=S(=O)(Nc1nc(-c2sccc2Cl)cs1)c1cc(Cl)ccc1Cl | ? | 20µM*
N#CC(C(=O)Nc1ccccc1)=C1Nc2ccccc2N1 | -8% | -4%
CCOc1ccc(S(=O)(=O)NCC(c2ccc(N(C)C)cc2)N2CCCC2)cc1 (stereo unspecified) | 11% | -4%
Cc1ccc(CNC(=O)c2ccc3nc4[nH]c5ccccc5c4nc3c2)cc1 | 25µM* | -6%
COC(=O)c1cc([N+](=O)[O-])c(-n2ccnc2)c([N+](=O)[O-])c1 | 12% | -5%
O=C1/C(=C/c2ccc([N+](=O)[O-])cc2)C=C(c2ccccc2)N1c1ccc(O)cc1 | ? | -6%
O=C(Nc1cc(Sc2ccccn2)cc([N+](=O)[O-])c1)c1cccc(Cl)c1 | ? | -7%
O=C1NCCN1Cc1cccc(Cl)c1 | 13µM* | 0%
CCN(CC)CCNC(=O)CCn1c(=O)c2cccn2c2cccnc21 | -20% | -5%
Cc1ccccc1Nc1sc(C(=O)c2ccccc2)c(N)c1C(=O)NCc1ccc(Cl)cc1 | 5µM* | -2%
COC(=O)c1sc2nc(SCc3ccccc3C#N)n(N)c(=O)c2c1C | 32µM* | -8%
COc1cc(/C=C/c2nc(C#N)c(NCCc3ccccc3)o2)cc(OC)c1OC | ? | 9%
COC(=O)c1cc(-c2ccccc2)sc1NC(=O)CN1C(=O)c2ccccc2C1=O | 25µM* | -3%
O=C(NCCO)c1ccc(Cl)c(Cl)c1 | -3% | 3%
Cc1ccc(-n2nc3c(c2NC(=O)c2ccc4c(c2)OCO4)CS(=O)C3)cc1 (stereo unspecified) | -5% | -3%
CCCCNc1ccc(-c2nc(-c3ccco3)no2)cc1[N+](=O)[O-] | ? | -15%
Cc1cccc(NC(=O)Cn2c(=O)n(Cc3ccc(C(=O)NCc4ccc5c(c4)OCO5)cc3)c(=O)c3ccccc32)c1 | 4µM* | 6%
COc1ccc(CNC(=O)COC(=O)c2ccc3c(c2)OCCO3)cc1 | -1% | 0%
CCCn1c(=O)c2sccc2n2c(CCCC(=O)N3CCN(c4ccccc4)CC3)nnc12 | -10% | 2%
Cc1no[n+]([O-])c1COc1ccc(/C=C2\NC(=S)NC2=O)cc1 | 32µM* | -7%
Cc1cc(NC(=O)CN(c2cccc(C)c2C)S(=O)(=O)c2ccccc2)ccc1Br | 6.3µM* | -3%
CC1(C)CC(=O)C(C(c2cccc(O)c2O)C2C(=O)CC(C)(C)CC2=O)C(=O)C1 | -7% | 3%
SMILES | Cruzain noTriton | Cruzain Triton
CCCCNC(=O)NS(=O)(=O)c1ccc(C)cc1 | 8% | -1%
CCCCC1=C(C(=O)OCC)C(C(=O)OCC)Oc2ccccc21 (stereo unspecified) | 5% | -4%
CC(/C=C1\SC(=O)N(CC(=O)Nc2ccc(O)cc2)C1=O)=C\c1ccccc1 | 13% | 0%
COc1ccccc1/C=C/c1nc(C#N)c(N(C)C)o1 | ? | 14µM*
COCCNC(=O)C1(CC(C)C)C=CCN1C(=O)OC (stereo unspecified) | -1% | -3%
Cc1nc(NC(=O)c2ccccc2)sc1-c1csc(Nc2cccc(F)c2)n1 | ? | 5%
CC(CCN)(CCN)[N+](=O)[O-] | 1% | 3%
O=C(CSc1nnc(C2CC2)n1-c1ccccc1)NCCc1ccccc1 | -4% | 2%
CCCN1CCN(c2ncnc3sc(C(=O)Nc4ccc(N(CC)CC)cc4C)c(C)c23)CC1 | -22% | -2%
CCOC(=O)c1c(-c2ccccc2)oc2ccc(NS(=O)(=O)c3ccc(C(C)C)cc3)cc12 | 20µM* | -3%
Cc1ccc(NC(=O)C(=O)NCCc2sc(-c3ccc(Cl)cc3)nc2C)cc1C | -16% | 3%
CCCCc1cc(=O)oc2c(CN3CCCC3)c(O)c(Cl)cc12 | ? | 28µM*
Cc1ccc(S(=O)(=O)N2CCOCC2)cc1NC(=O)COC(=O)CNC(=O)c1ccc(C(C)(C)C)cc1 | ? | -2%
COc1ccccc1C(=O)NCCC(=O)N1CC(=O)Nc2ccccc21 | -10% | 2%
COc1ccc(OC)c(NC(=O)CC2SC(=Nc3ccccc3)N(CCc3ccccn3)C2=O)c1 (stereo unspecified) | ? | -4%
COCCn1c(SCC(=O)Nc2ccc3c(c2)OCCO3)nc2c(c1=O)SC(C)C2 (stereo unspecified) | -19% | 0%
COc1ccc(-c2nc3ccc(NS(=O)(=O)c4ccc(Cl)cc4)cc3o2)cc1 | -23% | -6%
COc1cc2c(C(=O)N3CCN(c4ccc(F)cc4)CC3)cn(CC(C)C)c(=O)c2cc1OC | ? | -4%
O=C(Nc1ccc([N+](=O)[O-])cn1)c1ccc(Br)o1 | -8% | -4%
COC(=O)c1c(NC(=O)C2c3ccccc3Oc3ccccc32)sc(C)c1C | 25µM* | 0%
S=C1NCCc2ccccc2C1c1ccccc1 (stereo unspecified) | 32µM* | ?
Nc1cccc(N)c1 | ? | 11µM*
CN(C)c1ccc(NC(=O)/C=C/c2ccccc2Cl)cc1 | -15% | -4%
CC(C)OC(=O)[C@@H]1CC[C@H](C)[C@@H](CCC[C@@H]2C[C@@H](O)C[C@H](CC#N)O2)O1 | 17% | 3%
O=C(NCCc1cccs1)C12CN(Cc3ccccc3)CC1C(c1cccc([N+](=O)[O-])c1)=NO2 (stereo unspecified) | 13µM* | 3%
SMILES | Cruzain noTriton | Cruzain Triton
O=S1(=O)CCN(Cc2cccc(Cl)c2)CC1 | -6% | 0%
Cc1cccc(N2CCn3c2nc2c3c(=O)n(CCCc3ccccc3)c(=O)n2C)c1 | 13% | -4%
O=c1[nH]c(CN2CCc3ccccc32)nc2scc(-c3cccs3)c12 | 10µM* | -6%
COc1ccc(C(=S)N2CCCCCC2)cc1 | -2% | 14µM*
CC(C)c1ccc(S(=O)(=O)c2cn(Cc3ccc(F)cc3)c3cc4c(cc3c2=O)OCO4)cc1 | ? | -2%
CCN(c1ccccc1)c1nnc(NC(=O)Nc2ccccc2F)s1 | -11% | -3%
C(#Cc1ccccc1)C[N+]1(CC#Cc2ccccc2)CCCC1 | -13% | -3%
CCc1c(C)sc2c1CCN(C(=O)Nc1ccc(F)c(Cl)c1)C2c1ccc(F)cc1 (stereo unspecified) | 10µM* | -1%
O=C(CCC1CCCC1)N1CCc2c([nH]c3ccccc23)C1c1ccc(F)cc1 (stereo unspecified) | ? | 2%
O=C(Nc1ccc(NC(=O)c2cc3ccccc3o2)cc1)c1ccccc1 | 3.2µM* | -1%
Cc1sc(NC(=O)c2cccc([N+](=O)[O-])c2)c(C(N)=O)c1-c1ccc(C(C)(C)C)cc1 | 13µM* | 4%
O=C(Nc1ccccc1)Nc1nnc(SCc2ccc(Cl)cc2)s1 | ? | -1%
